# Data as given in article PMC11006913.
# Positions count from the first letter of the chain named.
# Legend:
# Assay in all cases: PBM; 200 nM protein, PBS
# Settings in all cases: dsDNA, one strand shown
# SIX6 [1] = molecular target: T1, SIX6 (Homo sapiens, UniProt O95475 114-200, L143M)
# T1 sequence: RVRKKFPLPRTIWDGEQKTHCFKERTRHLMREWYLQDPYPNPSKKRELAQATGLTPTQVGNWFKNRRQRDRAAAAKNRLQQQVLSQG
# HOXB6 [2] = molecular target: HOXB6 (Homo sapiens, UniProt P17509 132-218, K202E)
# ALX1 [3] = molecular target: ALX1 (Homo sapiens, UniProt Q15699 118-204, L144V)
# ALX1 (Homo sapiens, UniProt Q15699 118-204, L144V), sequence (Q15699 118-204 L144V): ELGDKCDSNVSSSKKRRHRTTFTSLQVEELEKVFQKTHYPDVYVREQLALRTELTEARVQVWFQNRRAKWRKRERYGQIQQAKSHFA
# ALX1 [4] = molecular target: ALX1 (Homo sapiens, UniProt Q15699 118-204, L144R)
# ALX1 (Homo sapiens, UniProt Q15699 118-204, L144R), sequence (Q15699 118-204 L144R): as the sequence (Q15699 118-204 L144V) above, with V27R counted along it
# ALX1 [5] = molecular target: ALX1 (Homo sapiens, UniProt Q15699 118-204)
# ALX1 (Homo sapiens, UniProt Q15699 118-204), sequence (Q15699 118-204): as the sequence (Q15699 118-204 L144V) above, with V27L counted along it
# HOXB6 [6] = molecular target: HOXB6 (Homo sapiens, UniProt P17509 132-218)
# HOXB6 (Homo sapiens, UniProt P17509 132-218), sequence (P17509 132-218): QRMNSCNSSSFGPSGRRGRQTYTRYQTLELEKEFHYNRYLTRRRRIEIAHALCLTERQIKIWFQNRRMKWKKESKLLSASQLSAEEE
# SIX6 [7] = molecular target: T2, SIX6 (Homo sapiens, UniProt O95475 114-200, T139Q)
# T2 sequence: T1 sequence with T26Q, M30L
# HOXA2 [8] = molecular target: HOXA2 (Homo sapiens, UniProt O43364 129-215, R185T)
# HOXA2 (Homo sapiens, UniProt O43364 129-215, R185T), sequence (O43364 129-215 R185T): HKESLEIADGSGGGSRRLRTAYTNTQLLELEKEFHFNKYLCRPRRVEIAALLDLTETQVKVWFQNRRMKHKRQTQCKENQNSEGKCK
# HOXD13 [9] = molecular target: HOXD13 (Homo sapiens, UniProt P35453 263-343, T313R)
# HOXD13 (Homo sapiens, UniProt P35453 263-343, T313R), sequence (P35453 263-343 T313R): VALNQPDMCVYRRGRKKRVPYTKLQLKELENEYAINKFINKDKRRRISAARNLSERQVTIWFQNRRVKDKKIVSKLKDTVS
# HOXA2 [10] = molecular target: HOXA2 (Homo sapiens, UniProt O43364 129-215, R185K)
# HOXA2 (Homo sapiens, UniProt O43364 129-215, R185K), sequence (O43364 129-215 R185K): as the sequence (O43364 129-215 R185T) above, with T57K counted along it
# HOXD13 [11] = molecular target: HOXD13 (Homo sapiens, UniProt P35453 263-343)
# HOXD13 (Homo sapiens, UniProt P35453 263-343), sequence (P35453 263-343): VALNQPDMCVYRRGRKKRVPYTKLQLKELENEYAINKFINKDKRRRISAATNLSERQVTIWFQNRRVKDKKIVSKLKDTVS
# HOXD13 [12] = molecular target: HOXD13 (Homo sapiens, UniProt P35453 263-343, T313A)
# HOXD13 (Homo sapiens, UniProt P35453 263-343, T313A), sequence (P35453 263-343 T313A): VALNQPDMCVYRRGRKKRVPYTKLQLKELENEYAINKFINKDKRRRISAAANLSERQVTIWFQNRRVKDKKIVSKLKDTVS
# HOXA2 [13] = molecular target: HOXA2 (Homo sapiens, UniProt O43364 129-215, Y150S)
# HOXA2 (Homo sapiens, UniProt O43364 129-215, Y150S), sequence (O43364 129-215 Y150S): as the sequence (O43364 129-215 R185T) above, with Y22S, T57R counted along it
# HOXA2 [14] = molecular target: HOXA2 (Homo sapiens, UniProt O43364 129-215)
# HOXA2 (Homo sapiens, UniProt O43364 129-215), sequence (O43364 129-215): as the sequence (O43364 129-215 R185T) above, with T57R counted along it
# NKX2-6 [15] = molecular target: T3, NKX2-6 (Homo sapiens, UniProt A6NCS4 118-204)
# T3 sequence: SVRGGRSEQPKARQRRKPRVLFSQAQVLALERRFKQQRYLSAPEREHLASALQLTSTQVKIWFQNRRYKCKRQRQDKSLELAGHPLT
# NKX2-6 [16] = molecular target: T4, NKX2-6 (Homo sapiens, UniProt A6NCS4 118-204, F151L)
# T4 sequence: T3 sequence with F34L
# SIX6 [17] = molecular target: T5, SIX6 (Homo sapiens, UniProt O95475 114-200, L143I)
# T5 sequence: T1 sequence with M30I
# PITX2 = PITX2 (Homo sapiens, UniProt Q99697 72-157)
# VAX1 [18] = molecular target: VAX1 (Homo sapiens, UniProt Q5SQQ9 86-172)
# VAX1 (Homo sapiens, UniProt Q5SQQ9 86-172), sequence (Q5SQQ9 86-172): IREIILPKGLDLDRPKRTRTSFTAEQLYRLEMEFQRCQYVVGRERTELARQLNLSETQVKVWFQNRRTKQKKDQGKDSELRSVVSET
# VAX1 [19] = molecular target: VAX1 (Homo sapiens, UniProt Q5SQQ9 86-172, T142I)
# VAX1 (Homo sapiens, UniProt Q5SQQ9 86-172, T142I), sequence (Q5SQQ9 86-172 T142I): as the sequence (Q5SQQ9 86-172) above, with T57I counted along it
# VAX1 [20] = molecular target: VAX1 (Homo sapiens, UniProt Q5SQQ9 86-172, K157R)
# VAX1 (Homo sapiens, UniProt Q5SQQ9 86-172, K157R), sequence (Q5SQQ9 86-172 K157R): as the sequence (Q5SQQ9 86-172) above, with K72R counted along it
# ALX3 [21] = molecular target: ALX3 (Homo sapiens, UniProt O95076 139-225, N203Q)
# ALX3 (Homo sapiens, UniProt O95076 139-225, N203Q), sequence (O95076 139-225 N203Q): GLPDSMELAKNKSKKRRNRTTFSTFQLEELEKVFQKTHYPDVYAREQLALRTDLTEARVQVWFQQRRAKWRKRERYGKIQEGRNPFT
# ALX3 [22] = molecular target: ALX3 (Homo sapiens, UniProt O95076 139-225, N203S)
# ALX3 (Homo sapiens, UniProt O95076 139-225, N203S), sequence (O95076 139-225 N203S): as the sequence (O95076 139-225 N203Q) above, with Q65S counted along it
# PROP1 [23] = molecular target: PROP1 (Homo sapiens, UniProt O75360 56-141)
# PROP1 (Homo sapiens, UniProt O75360 56-141), sequence (O75360 56-141): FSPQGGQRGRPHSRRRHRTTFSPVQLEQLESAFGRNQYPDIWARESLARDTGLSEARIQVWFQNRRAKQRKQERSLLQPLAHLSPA
# PROP1 [24] = molecular target: PROP1 (Homo sapiens, UniProt O75360 56-141, R99H)
# PROP1 (Homo sapiens, UniProt O75360 56-141, R99H), sequence (O75360 56-141 R99H): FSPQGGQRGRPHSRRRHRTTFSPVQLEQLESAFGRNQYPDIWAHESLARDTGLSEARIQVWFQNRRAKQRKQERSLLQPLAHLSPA
# PROP1 [25] = molecular target: PROP1 (Homo sapiens, UniProt O75360 56-141, F88S)
# PROP1 (Homo sapiens, UniProt O75360 56-141, F88S), sequence (O75360 56-141 F88S): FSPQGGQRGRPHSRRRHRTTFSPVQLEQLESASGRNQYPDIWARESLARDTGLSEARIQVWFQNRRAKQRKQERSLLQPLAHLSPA
# ALX3 [26] = molecular target: ALX3 (Homo sapiens, UniProt O95076 139-225)
# ALX3 (Homo sapiens, UniProt O95076 139-225), sequence (O95076 139-225): as the sequence (O95076 139-225 N203Q) above, with Q65N counted along it
# ALX3 [27] = molecular target: ALX3 (Homo sapiens, UniProt O95076 139-225, L168Q)
# ALX3 (Homo sapiens, UniProt O95076 139-225, L168Q), sequence (O95076 139-225 L168Q): as the sequence (O95076 139-225 N203Q) above, with L30Q, Q65N counted along it
# ALX3 [28] = molecular target: ALX3 (Homo sapiens, UniProt O95076 139-225, L168V)
# ALX3 (Homo sapiens, UniProt O95076 139-225, L168V), sequence (O95076 139-225 L168V): as the sequence (O95076 139-225 N203Q) above, with L30V, Q65N counted along it
# PAX4 = molecular target: T6, PAX4 (Homo sapiens, UniProt O43316 9-242, F177Y)
# T6 sequence: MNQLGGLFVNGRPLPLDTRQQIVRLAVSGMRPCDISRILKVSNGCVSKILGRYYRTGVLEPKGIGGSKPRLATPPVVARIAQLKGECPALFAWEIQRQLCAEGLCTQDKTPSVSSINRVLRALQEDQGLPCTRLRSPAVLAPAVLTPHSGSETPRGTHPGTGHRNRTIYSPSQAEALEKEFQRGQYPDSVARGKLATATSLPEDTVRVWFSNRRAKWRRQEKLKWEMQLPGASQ
# HOXC9 = HOXC9 (Homo sapiens, UniProt P31274 178-260, R222W)
# HOXC9, sequence (P31274 178-260 R222W): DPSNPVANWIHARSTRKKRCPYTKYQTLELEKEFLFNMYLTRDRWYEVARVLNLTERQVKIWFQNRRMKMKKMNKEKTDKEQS
# NKX2-6 [29] = molecular target: T7, NKX2-6 (Homo sapiens, UniProt A6NCS4 118-204, R150C)
# T7 sequence: T3 sequence with R33C
# HOXB6 (Homo sapiens, UniProt P17509 132-218, K202E), sequence (P17509 132-218 K202E): as the sequence (P17509 132-218) above, with K71E counted along it
sequence,measurement,setting,value
ATAGTATC,binding signal,SIX6 [1],"11 upbm affinity estimate (log intensity, higher = more binding, comparable within an allelic series)"
CTCGTGCC,binding signal,HOXB6 [2],"9.04 upbm affinity estimate (log intensity, higher = more binding, comparable within an allelic series)"
same,binding signal,ALX1 [3],"6.52 upbm affinity estimate (log intensity, higher = more binding, comparable within an allelic series)"
same,binding signal,ALX1 [4],"6.32 upbm affinity estimate (log intensity, higher = more binding, comparable within an allelic series)"
same,binding signal,ALX1 [5],"6.36 upbm affinity estimate (log intensity, higher = more binding, comparable within an allelic series)"
same,binding signal,HOXB6 [6],"8.84 upbm affinity estimate (log intensity, higher = more binding, comparable within an allelic series)"
ACATTAAC,binding signal,HOXB6 [2],"10 upbm affinity estimate (log intensity, higher = more binding, comparable within an allelic series)"
ACCGTTAA,binding signal,HOXB6 [2],"9.66 upbm affinity estimate (log intensity, higher = more binding, comparable within an allelic series)"
same,binding signal,HOXB6 [6],"10.6 upbm affinity estimate (log intensity, higher = more binding, comparable within an allelic series)"
ATAGATAC,binding signal,SIX6 [1],"10.9 upbm affinity estimate (log intensity, higher = more binding, comparable within an allelic series)"
same,binding signal,SIX6 [7],"11.1 upbm affinity estimate (log intensity, higher = more binding, comparable within an allelic series)"
GACCGAGC,binding signal,HOXB6 [2],"8.96 upbm affinity estimate (log intensity, higher = more binding, comparable within an allelic series)"
same,binding signal,ALX1 [3],"6.39 upbm affinity estimate (log intensity, higher = more binding, comparable within an allelic series)"
same,binding signal,ALX1 [4],"6.24 upbm affinity estimate (log intensity, higher = more binding, comparable within an allelic series)"
same,binding signal,ALX1 [5],"6.33 upbm affinity estimate (log intensity, higher = more binding, comparable within an allelic series)"
same,binding signal,HOXB6 [6],"8.92 upbm affinity estimate (log intensity, higher = more binding, comparable within an allelic series)"
CGGAGGCC,binding signal,HOXB6 [2],"8.93 upbm affinity estimate (log intensity, higher = more binding, comparable within an allelic series)"
same,binding signal,HOXA2 [8],"7.34 upbm affinity estimate (log intensity, higher = more binding, comparable within an allelic series)"
same,binding signal,HOXD13 [9],"9.47 upbm affinity estimate (log intensity, higher = more binding, comparable within an allelic series)"
same,binding signal,HOXA2 [10],"10.1 upbm affinity estimate (log intensity, higher = more binding, comparable within an allelic series)"
same,binding signal,HOXD13 [11],"9.47 upbm affinity estimate (log intensity, higher = more binding, comparable within an allelic series)"
same,binding signal,HOXD13 [12],"9.66 upbm affinity estimate (log intensity, higher = more binding, comparable within an allelic series)"
same,binding signal,HOXA2 [13],"10.3 upbm affinity estimate (log intensity, higher = more binding, comparable within an allelic series)"
same,binding signal,HOXA2 [14],"7.12 upbm affinity estimate (log intensity, higher = more binding, comparable within an allelic series)"
same,binding signal,HOXB6 [6],"8.97 upbm affinity estimate (log intensity, higher = more binding, comparable within an allelic series)"
GGACCCCC,binding signal,HOXB6 [2],"8.73 upbm affinity estimate (log intensity, higher = more binding, comparable within an allelic series)"
same,binding signal,NKX2-6 [15],"9.37 upbm affinity estimate (log intensity, higher = more binding, comparable within an allelic series)"
same,binding signal,NKX2-6 [16],"8.99 upbm affinity estimate (log intensity, higher = more binding, comparable within an allelic series)"
same,binding signal,HOXB6 [6],"8.68 upbm affinity estimate (log intensity, higher = more binding, comparable within an allelic series)"
ATACATAC,binding signal,SIX6 [17],"10.4 upbm affinity estimate (log intensity, higher = more binding, comparable within an allelic series)"
ATCTGATC,binding signal,SIX6 [1],"11 upbm affinity estimate (log intensity, higher = more binding, comparable within an allelic series)"
same,binding signal,SIX6 [17],"10.4 upbm affinity estimate (log intensity, higher = more binding, comparable within an allelic series)"
CGTGGCAG,binding signal,HOXB6 [2],"9.05 upbm affinity estimate (log intensity, higher = more binding, comparable within an allelic series)"
same,binding signal,HOXA2 [8],"7.29 upbm affinity estimate (log intensity, higher = more binding, comparable within an allelic series)"
same,binding signal,PITX2,"8.07 upbm affinity estimate (log intensity, higher = more binding, comparable within an allelic series)"
same,binding signal,HOXA2 [10],"10.5 upbm affinity estimate (log intensity, higher = more binding, comparable within an allelic series)"
same,binding signal,VAX1 [18],"7.05 upbm affinity estimate (log intensity, higher = more binding, comparable within an allelic series)"
same,binding signal,VAX1 [19],"7.33 upbm affinity estimate (log intensity, higher = more binding, comparable within an allelic series)"
same,binding signal,HOXA2 [13],"10.4 upbm affinity estimate (log intensity, higher = more binding, comparable within an allelic series)"
same,binding signal,HOXA2 [14],"7.45 upbm affinity estimate (log intensity, higher = more binding, comparable within an allelic series)"
same,binding signal,VAX1 [20],"7.05 upbm affinity estimate (log intensity, higher = more binding, comparable within an allelic series)"
same,binding signal,HOXB6 [6],"9.07 upbm affinity estimate (log intensity, higher = more binding, comparable within an allelic series)"
CCACGGGC,binding signal,HOXB6 [2],"9 upbm affinity estimate (log intensity, higher = more binding, comparable within an allelic series)"
same,binding signal,HOXD13 [9],"9.41 upbm affinity estimate (log intensity, higher = more binding, comparable within an allelic series)"
same,binding signal,HOXD13 [11],"9.46 upbm affinity estimate (log intensity, higher = more binding, comparable within an allelic series)"
same,binding signal,HOXD13 [12],"9.44 upbm affinity estimate (log intensity, higher = more binding, comparable within an allelic series)"
same,binding signal,HOXB6 [6],"9.06 upbm affinity estimate (log intensity, higher = more binding, comparable within an allelic series)"
TAATATTA,binding signal,HOXB6 [2],"10 upbm affinity estimate (log intensity, higher = more binding, comparable within an allelic series)"
same,binding signal,ALX3 [21],"8.61 upbm affinity estimate (log intensity, higher = more binding, comparable within an allelic series)"
same,binding signal,ALX3 [22],"8.68 upbm affinity estimate (log intensity, higher = more binding, comparable within an allelic series)"
CTCGGCTC,binding signal,HOXB6 [2],"9.06 upbm affinity estimate (log intensity, higher = more binding, comparable within an allelic series)"
same,binding signal,HOXB6 [6],"8.95 upbm affinity estimate (log intensity, higher = more binding, comparable within an allelic series)"
CCACGCTC,binding signal,HOXB6 [2],"8.98 upbm affinity estimate (log intensity, higher = more binding, comparable within an allelic series)"
same,binding signal,PROP1 [23],"6.83 upbm affinity estimate (log intensity, higher = more binding, comparable within an allelic series)"
same,binding signal,PROP1 [24],"6.88 upbm affinity estimate (log intensity, higher = more binding, comparable within an allelic series)"
same,binding signal,PROP1 [25],"6.58 upbm affinity estimate (log intensity, higher = more binding, comparable within an allelic series)"
same,binding signal,HOXB6 [6],"9.03 upbm affinity estimate (log intensity, higher = more binding, comparable within an allelic series)"
TACATTAA,binding signal,HOXB6 [2],"10 upbm affinity estimate (log intensity, higher = more binding, comparable within an allelic series)"
same,binding signal,ALX3 [21],"8.45 upbm affinity estimate (log intensity, higher = more binding, comparable within an allelic series)"
same,binding signal,ALX3 [26],"11 upbm affinity estimate (log intensity, higher = more binding, comparable within an allelic series)"
same,binding signal,ALX3 [27],"9.29 upbm affinity estimate (log intensity, higher = more binding, comparable within an allelic series)"
same,binding signal,ALX3 [28],"9.07 upbm affinity estimate (log intensity, higher = more binding, comparable within an allelic series)"
same,binding signal,ALX3 [22],"8.57 upbm affinity estimate (log intensity, higher = more binding, comparable within an allelic series)"
AATTTAAT,binding signal,HOXB6 [2],"9.98 upbm affinity estimate (log intensity, higher = more binding, comparable within an allelic series)"
same,binding signal,HOXD13 [9],"10.4 upbm affinity estimate (log intensity, higher = more binding, comparable within an allelic series)"
same,binding signal,HOXD13 [11],"11.5 upbm affinity estimate (log intensity, higher = more binding, comparable within an allelic series)"
same,binding signal,PAX4,"10.9 upbm affinity estimate (log intensity, higher = more binding, comparable within an allelic series)"
same,binding signal,PROP1 [23],"11.2 upbm affinity estimate (log intensity, higher = more binding, comparable within an allelic series)"
same,binding signal,PROP1 [24],"10.7 upbm affinity estimate (log intensity, higher = more binding, comparable within an allelic series)"
same,binding signal,HOXD13 [12],"11.3 upbm affinity estimate (log intensity, higher = more binding, comparable within an allelic series)"
same,binding signal,HOXC9,"11.1 upbm affinity estimate (log intensity, higher = more binding, comparable within an allelic series)"
same,binding signal,PROP1 [25],"7.76 upbm affinity estimate (log intensity, higher = more binding, comparable within an allelic series)"
CGAGGCTC,binding signal,HOXB6 [2],"9.01 upbm affinity estimate (log intensity, higher = more binding, comparable within an allelic series)"
same,binding signal,NKX2-6 [29],"9.43 upbm affinity estimate (log intensity, higher = more binding, comparable within an allelic series)"
same,binding signal,HOXB6 [6],"9.11 upbm affinity estimate (log intensity, higher = more binding, comparable within an allelic series)"
